# Bioassay records (PubChem)
# An excerpt weighted towards active compounds, which were near 19% of everything screened.
# ASM inhibitor = blocks human secretory acid sphingomyelinase; P17405; 0.006% of 340,000 active; placental ASM, HMU-PC fluorogenic substrate, 60 min; AID 504937; Potency, µM (top dose mostly 57.5 µM), for inactives: top-dose activity change, negative = inhibition, actives largely listed as inhibitors; also: potency is read from the fitted curve at half-maximal effect
# Target sequence (P17405 47-631 limits assumed): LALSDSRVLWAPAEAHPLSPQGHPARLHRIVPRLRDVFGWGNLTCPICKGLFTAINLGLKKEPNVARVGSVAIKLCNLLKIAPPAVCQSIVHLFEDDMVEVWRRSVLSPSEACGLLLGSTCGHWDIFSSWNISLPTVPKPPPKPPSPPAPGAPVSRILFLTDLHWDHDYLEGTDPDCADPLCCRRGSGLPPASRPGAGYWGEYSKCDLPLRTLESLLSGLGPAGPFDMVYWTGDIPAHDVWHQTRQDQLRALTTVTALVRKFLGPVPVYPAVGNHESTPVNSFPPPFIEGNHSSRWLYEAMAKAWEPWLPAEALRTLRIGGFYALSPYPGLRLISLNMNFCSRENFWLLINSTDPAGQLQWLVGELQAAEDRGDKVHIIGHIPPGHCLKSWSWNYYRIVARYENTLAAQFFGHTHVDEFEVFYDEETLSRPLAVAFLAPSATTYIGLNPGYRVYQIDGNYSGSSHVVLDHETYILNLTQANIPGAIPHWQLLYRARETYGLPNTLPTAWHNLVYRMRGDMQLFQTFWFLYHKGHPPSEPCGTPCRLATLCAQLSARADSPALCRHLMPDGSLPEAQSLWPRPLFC
#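 Human placenta-derived ASM preincubated with compound 10 min at room temperature, then reacted with 9 uM (final) fluorogenic HMU-PC substrate for 60 min at 37 C. Stop solution raises pH to 10; fluorescence read at Ex 386/Em 447 nm.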
# IL-1B inflam inh = blocks inflammasome-driven IL-1 beta release; THP-1 LPS/ATP IL-1B secretion, AlphaLISA, 16 h; hits give low values; activity change, % at 57.5 µM; 4.7% of 360,000 active; in the data active = activity change below about -50%; inconclusive = mostly about -30% to -49%; also: % is scaled to controls: 0 for no effect and ±100 for the full control effect
#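 THP-1 cells pretreated 1 hr with compounds (up to 57.5 uM final), then stimulated with LPS (250 ng/mL final) plus ATP (1.25 mM final); secreted IL-1B measured by AlphaLISA after 16 hr, decreased signal indicating inhibition.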
# HepG2 tox = HepG2 cytotoxicity, counter-screen for TGF-b inhibitors | HepG2 CAGA-GFP viability, ATP luminescence, 18 h | Potency, µM (series often up to 46.1 µM), for the others: top-dose activity change, negative = cytotoxicity, hits mostly cytotoxic | 0.76% of 410,000 active | AID 588856; also: potency is read from the fitted curve at half-maximal effect
#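 HepG2 CAGA-GFP cells (1000/well, DMEM with 1% FBS) received compound, then TGF-beta at 500 pg/mL final, and were incubated 18 hours at 37 degrees C. Viability was read by CellTiter-Glo luminescence. Media-only wells were set as complete cell-killing and DMSO as no toxicity.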
# TGFb inhibitor = blocks TGF-b signaling; AID 588855; 1.2% of 410,000 active; Potency, µM (highest dose often 46.1 µM), inactives show at the top dose activity, negative = inhibition, usual class: inhibitors; HepG2 CAGA-GFP TGF-b/SMAD3 reporter, GFP fluorescence, 18 h; TGF-beta stimulated, 500 pg/mL final; also: potency is read from the fitted curve at half-maximal effect; % is scaled to controls: 0 for no effect and ±100 for the full control effect; nearly all actives have a fitted effect of over 65% in size
#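 Using HEPG2 CAGA-GFP reporter cells at 1000 cells/well, we pinned test compounds, stimulated with recombinant TGF-beta (500 pg/mL final) and measured total well GFP after 18 h.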
# TDP1 cell CPT = DT40-hTDP1 cell growth loss with CPT. chicken DT40 Tdp1-/-;hTDP1 cells + 20 nM CPT, ATP luminescence, 48 h. Potency, µM (top dose mostly 46.2 µM), for inactives: top-dose activity change, negative = growth inhibition, actives largely listed as inhibitors. 12% of 420,000 active; also: potency is read from the fitted curve at half-maximal effect; % is scaled to controls: 0 for no effect and ±100 for the full control effect; nearly all actives have a fitted effect of over 55% in size
#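 Chicken DT40 Tdp1-/- cells complemented with human TDP1, 400 cells/well, exposed to compounds plus 20 nM camptothecin for at least 48 h at 37 C; viability read as ATP content by CellTiter-Glo luminescence.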
# TDP1 cell noCPT = qHTS for Inhibitors of human tyrosyl-DNA phosphodiesterase 1 (TDP1): qHTS in cells in absence of CPT | DT40 Tdp1-/- hTDP1 cells, no CPT, ATP luminescence, 48 h | Potency, µM (doses to about 46.2 µM), inactives show at the top dose activity change, negative = growth inhibition, usual class: inhibitors | 15% of 420,000 active; also: potency is read from the fitted curve at half-maximal effect; % is scaled to controls: 0 for no effect and ±100 for the full control effect; nearly all actives have a fitted effect of over 55% in size
#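 Chicken DT40 Tdp1-/- cells complemented with human TDP1, screened without camptothecin (DMSO vehicle only), 400 cells/well. Compounds pin-transferred, cells incubated at 37 °C for at least 48 hr. Growth read as ATP-dependent luminescence (CellTiter-Glo, 30 min at RT).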
# The depositor's hits bear a star; u = inconclusive; x = no result given; [ ] = another dose, or the depositor's remark. Unless noted, calls follow the shape of the dose curve; as a rule, active = well fitted curve in the direction sought with a large enough effect; inconclusive = small, poorly fitted or top-dose-only effect, or another doubt; inactive = no such curve, though single readings can be large; an effect the other way counts as inactive or inconclusive.
SMILES,ASM inhibitor,IL-1B inflam inh,HepG2 tox,TGFb inhibitor,TDP1 cell CPT,TDP1 cell noCPT
COc1ccc(-c2noc(N3CCC(C(=O)Nc4cccc(OC)c4)CC3)n2)cc1,u,1,-15%,u,18µM*,u
CC1=CC(C)(C)NC(=S)N1c1ccc(C)cc1,1%,8,0%,-25%,21µM*,23µM*
CCOc1cc(CNc2ccccc2)cc(Br)c1OCc1ccccc1F,-8%,5,-10%,-5%,u,u
O=C(Nc1ccc(S(=O)(=O)Nc2ccccc2)cc1)C1COc2ccccc2O1 (stereo unspecified),-24%,-69*,-26%,13µM*,16µM*,21µM*
O=C(NNC(=O)c1ccc(Cl)c([N+](=O)[O-])c1)c1ccncc1,1%,-15,23%,-14%,12%,9%
Cc1nnc(NC(=O)C2CC(=O)N(Cc3ccccc3)C2)s1 (stereo unspecified),0%,-6,12%,12%,-1%,-1%
COc1ccc(NC(=O)Nc2cccc3c2O[C@H](CN(C)S(=O)(=O)c2ccc(OC)cc2)[C@@H](C)CN([C@H](C)CO)C3=O)cc1,u,-28,-4%,u,u,u
CCCCC(=O)Nc1ccc(C2C(=O)c3ccccc3C2=O)cc1,3%,-3,10%,-2%,-24%,u
COC(=O)c1ccccc1NC(=O)c1ccccc1SC,-1%,41,-15%,1%,-7%,-19%
Cc1ccc(S(=O)(=O)N2C3CCCCC3O[C@H]2CC(=O)c2cccs2)cc1 (stereo partly specified),x,-4,x,x,u,u
CCOC(=O)c1c(NC(=O)Cc2ccccc2)sc2c1CC(C)(C)NC2(C)C,-2%,-28,-72%,u,u,u
CC1(C(=O)Nc2ccc(Cl)c(C(F)(F)F)c2)Cc2c(-c3ccc(C(N)=O)cc3)ccnc2O1 (stereo unspecified),x,23,16µM*,11µM*,18µM*,15µM*
CCOC(=O)CNC(=O)c1cccnc1Oc1ccc(Cl)cc1,2%,2,-1%,18%,7%,9%
COc1ccccc1N1CCN(C(=O)c2cc3c(=O)n(C)c4ccccc4c3s2)CC1,x,x,-25%,-21%,u,26µM*
COc1ccccc1OCCn1c(COc2cc(C)ccc2C)nc2ccccc21,x,x,-7%,x,u,u
Cc1ccc(S(=O)(=O)NN2C(=O)c3ccccc3NC2c2ccccn2)cc1 (stereo unspecified),13%,-112*,0%,-1%,3%,-11%
Cc1cc(C)c(S(=O)(=O)Nc2c(C)[nH]c(=O)[nH]c2=O)c(C)c1,0%,1,-2%,-1%,16µM*,23µM*
Fc1cccc(Cc2c(-c3ccc(Cl)cc3)nc3ccc(Br)cn23)c1,x,u,-19%,u,u,16µM*
CCOc1ccccc1OCC(=O)Nc1cc(S(=O)(=O)N2CCCCC2)ccc1N1CCN(CC)CC1,2%,-27,-8%,-1%,23µM*,16µM*
COC(=O)C1=C(C)NC(=O)NC1c1ccc(-c2ccccc2Cl)o1 (stereo unspecified),11%,24,-58%,u,10µM*,16µM*
OC(CNCc1ccccc1)c1ccccc1 (stereo unspecified),1%,9,-2%,3%,-17%,-17%
CCOC(=O)c1ccc(N2C(=O)c3n[nH]c(-c4ccco4)c3C2c2cccc(OC)c2)cc1 (stereo unspecified),x,x,-73%,4.5µM*,23µM*,18µM*
CCOC(=O)CSc1nc2cc3c(cc2c(=O)n1CCCCCC(=O)NCc1ccc2c(c1)OCO2)OCO3,x,x,-7%,-7%,-6%,-15%
COC(=O)c1ccc(NC(=O)CSc2cn(CC(=O)N3CCCCCC3)c3ccccc23)cc1,x,x,-13%,u,u,18µM*
O=C(Nc1ccn(CCCN2CCN(Cc3ccc(F)cc3)CC2)c(=O)n1)OCc1ccccc1,x,-10,-23%,-7%,21µM*,15µM*
SMILES,ASM inhibitor,IL-1B inflam inh,HepG2 tox,TGFb inhibitor,TDP1 cell CPT,TDP1 cell noCPT
COc1ccc(CCNC(=O)CCN2C(=O)[C@@H]3Cc4ccccc4CN3C2=O)cc1OC,1%,10,-13%,1%,-9%,-41%
Cc1ccccc1S(=O)(=O)NC1OC(=O)C(Cl)=C1Cl (stereo unspecified),1%,-107*,14%,u,21µM*,u
CC(C)[C@H](NC(=O)OC(C)(C)C)c1nnc(S(=O)(=O)Cc2c(F)cccc2Cl)o1,-2%,u,20µM*,11µM*,1.2µM*,1.6µM*
O=S(=O)(Nc1cccc2cccnc12)C1CC1,x,x,-26%,u,x,x
COc1ccc(-c2cc(C(F)F)n3ncc(C(=O)Nc4c(C)n(C)n(-c5ccccc5)c4=O)c3n2)cc1,4%,1,-1%,6%,u,12µM*
COc1ccc(CCC(=O)NCc2nc3cccnc3n2Cc2ccc(OC)cc2)cc1,x,x,-33%,-18%,-9%,-15%
Cc1csc(=O)n1CCC(=O)OCC(=O)Nc1ccc(C(N)=O)cc1,2%,7,-11%,-2%,-9%,0%
COc1ccc(N(C(=O)Cn2nnc(-c3ccc(Cl)cc3)n2)C(C(=O)NCC2CCCO2)c2ccc(C)cc2)cc1 (stereo unspecified),4%,-1,-18%,1%,-78%,-73%
O=C(NC1CC(=O)N(c2cccc(F)c2)C1)c1ccc(S(=O)(=O)N2CCCC2)cc1 (stereo unspecified),x,x,-13%,-18%,u,u
CN(C)c1cc[n+](CC(=O)N2c3ccccc3Sc3ccccc32)cc1,1%,u,-13%,0%,2.1µM*,2.9µM*
O=C(Cc1ccc(NS(=O)(=O)c2ccc(F)cc2)cc1)NCc1ccccc1,-3%,19,-2%,u,u,23µM*
O=C(Nc1ccccc1)N(Cc1cccs1)C1CCCC1,-9%,-1,-21%,-18%,u,u
C[C@]12C(=O)N(c3ccc(Br)cc3)C(=O)N1[C@@H]1c3ccccc3OC[C@@H]1[C@H]2c1ccccc1,-2%,3,-53%,3%,u,u
Oc1ccc(C[C@@H]2CNCCN2CCc2cccc3ccccc23)cc1,1%,u,-67%,u,15µM*,21µM*
CC(C)C[C@@H](C(=O)NC1CC1)N1C(=O)N2CCc3c([nH]c4ccccc34)[C@@]2(C)C1=O,1%,9,-10%,u,u,u
CN(c1ccc(C(=O)N2CCCCC2)cc1)S(=O)(=O)c1ccccc1,6%,-13,-11%,5%,13µM*,8.2µM*
